Tb PYK inh: inhibitors of Trypanosoma brucei pyruvate kinase; actives 0.12% (n = 410,000); Potency, µM (highest dose often 76.8 µM), for inactives: top-dose activity, negative = inhibition, usual class: inhibitors; AID 624173; Q57TT1; TbPYK enzyme, Kinase-Glo Plus ATP luminescence, 45 min; active = well fitted curve in the direction sought with a large enough effect; inconclusive = small, poorly fitted or top-dose-only effect, or another doubt; inactive = no such curve, though single readings can be large; an effect the other way counts as inactive or inconclusive; note: potency is the fitted concentration of half-maximal effect; % is set by controls: 0 for no effect and ±100 for the full control effect; nearly all actives have a fitted effect of over 50% in size
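Screened from lowest to highest concentration, compounds were pinned into TbPYK/substrate mixtures, and ADP (130 uM final) was added. Plates sat at room temperature for 45 min prior to Kinase-Glo Plus detection by luminescence.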
SARS PLP yeast: inhibitors of SARS-CoV papain-like protease in yeast. actives 0.19% (n = 330,000). S. cerevisiae expressing SARS-CoV PLpro, growth rescue. Potency, µM (titrated, usually from 32.9 µM), without a hit: top-dose activity, positive = growth rescue, most hits filed as activators; note: potency is the fitted concentration of half-maximal effect; 0% is about no effect; nearly all actives have a fitted effect of over 55% in size
LmPK inh: LmPK (Leishmania mexicana) enzyme inhibition. Q27686. purified LmPK, Kinase-Glo ATP luminescence, 1 h. Potency, µM (doses to about 57.5 µM), for the others: at the top dose activity change, negative = inhibition, hits mostly inhibitors. actives 0.37% (n = 290,000). AID 1721; active = well fitted curve in the direction sought with a large enough effect; inconclusive = small, poorly fitted or top-dose-only effect, or another doubt; inactive = no such curve, though single readings can be large; an effect the other way counts as inactive or inconclusive; note: potency is the fitted concentration of half-maximal effect; % is set by controls: 0 for no effect and ±100 for the full control effect
Target sequence (Q27686 whole entry, looked up): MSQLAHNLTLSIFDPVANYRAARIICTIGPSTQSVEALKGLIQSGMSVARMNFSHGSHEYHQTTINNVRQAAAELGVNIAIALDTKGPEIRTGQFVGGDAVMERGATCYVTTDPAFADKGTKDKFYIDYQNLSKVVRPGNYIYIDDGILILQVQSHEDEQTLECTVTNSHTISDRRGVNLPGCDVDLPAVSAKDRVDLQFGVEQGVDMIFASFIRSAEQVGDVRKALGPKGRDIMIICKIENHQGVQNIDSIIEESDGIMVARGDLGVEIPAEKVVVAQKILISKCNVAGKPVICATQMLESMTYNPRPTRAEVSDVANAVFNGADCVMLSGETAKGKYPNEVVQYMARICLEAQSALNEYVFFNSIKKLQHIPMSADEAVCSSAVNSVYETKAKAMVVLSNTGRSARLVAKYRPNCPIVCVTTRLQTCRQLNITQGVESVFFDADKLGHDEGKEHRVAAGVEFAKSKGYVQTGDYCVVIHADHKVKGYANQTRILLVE
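Kinase-Glo luminescence read after 1 h RT reaction of 0.1 nM LmPK with 0.5 mM PEP and 0.1 mM ADP. Activity scaled between uninhibited and enzyme-free controls.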
Cycloheximide cs: counter-screen for Shiga toxin inhibitors: cycloheximide protein synthesis inhibition; cell reporter, cycloheximide protein synthesis inhibition counterscreen; max response, %; actives 12% (n = 300,000); in the data active = max response mostly above about 13%, no sharp cut-off; inactive = mostly below about 14%; note: read at 38.3 µM for the half of the compounds with a filed dose; 0% is about no effect
Shiga toxin inh: Shiga toxin inhibition; Vero cells, Shiga toxin protein synthesis inhibition reporter; AID 2315; actives 9.2% (n = 290,000); inhibition, % at 38.7 µM; in the data active = inhibition mostly above about 28%, no sharp cut-off; inactive = mostly below about 43%; note: 0% is about no effect
NS1 function inh: inhibitors of influenza NS1 protein function; Potency, µM (doses to about 46.1 µM), for inactives: at the top dose activity, positive = more growth; actives 0.4% (n = 270,000); AID 2326; note: potency is the fitted concentration of half-maximal effect; actives are rising curves; nearly all actives have a fitted effect of over 50% in size
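A cell-based growth assay was used: compounds that relieve NS1-induced slow growth of budding yeast raise OD600. Assay medium was yeast nitrogen base with ammonium sulphate and -URA supplement, pH 6.0, with 2% galactose.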
* = called active by the depositor; u = inconclusive; x = no result shown; + = active, no number. Only a selection was taken, and hits are over-represented in it overall. Unless noted, calls come from the whole dose curve.

SMILES | Tb PYK inh | SARS PLP yeast | LmPK inh | Cycloheximide cs | Shiga toxin inh | NS1 function inh
CC(C)Oc1cccc(-c2cc(C(=O)N3CCN(c4ncccn4)CC3)c3ccccc3n2)c1 | x | 1.5% | 0.2% | 42.8* | 68.2* | 1.7%
O=C1CN(C(=O)COC(=O)c2ccc(Cl)c(S(=O)(=O)N3CCCCC3)c2)c2ccccc2N1 | 0.5% | -1.5% | x | x | x | x
COc1ccccc1N/C(N)=N/c1nc(CSc2nc3ccccc3s2)cc(=O)[nH]1 | x | u | -4.4% | 12.3 | 47.9* | 7.3%
CC(=O)c1ccccc1NC(=O)CN1C(=O)NC2(CCCCCCC2)C1=O | 1.5% | x | x | x | x | x
CN1CCN(c2ccc(NC(=O)c3ccc4ccccc4c3)cc2)CC1 | -7.6% | 1.9% | 5.0% | 30.8* | 85.4* | 2.6%
C/C(=N\OCC(=O)Nc1nc2ccccc2s1)c1ccccc1 | -4.0% | -29.3% | -3.2% | 10.1 | 13.6 | -20.2%
Cc1ccc(Cl)c(OCC(=O)Nc2ccc3c(c2)OCCO3)c1 | 5.9% | -0.6% | 8.6% | 52.1* | 111.8* | -5.7%
O=C(c1cn(Cc2ccccc2)c2ccccc12)C1CC1 | 0.3% | -2.6% | -11.8% | 11.8* | 12.4 | x
Cc1occc1C(=O)Nc1ccccc1NC(=O)c1ccoc1C | -9.2% | x | x | x | x | x
CC(/C=N/NC(=O)c1ccccc1F)c1ccccc1 (centres undefined) | 1.3% | -1.2% | -2.8% | 29.8* | 165.2* | -2.5%
CCC1CCCCN1CCCNC(=O)c1ccc2c(c1)N(Cc1cccc(C)c1)C(=O)c1ccccc1S2(=O)=O (centres undefined) | -2.1% | x | x | x | x | x
O=C(COc1ccccc1[N+](=O)[O-])Nc1ccc(-c2nc3ccccc3s2)cc1 | -7.5% | x | x | x | x | x
N=C1C(c2nc3ccccc3s2)=C(O)CN1Cc1ccccc1 | 1.1% | -19.8% | -3.0% | 30.4* | + | -4.9%
CCOC(=O)C(SP(=S)(OC)OC)c1ccccc1 (centres undefined) | x | x | x | 5.8 | 2.3 | x
Cc1ccc(C(=O)Nc2ccncc2)o1 | -3.6% | -0.4% | -4.5% | -2.2 | -1.4 | 8.0%
COc1ccccc1Oc1ccc(N/C=C/C(=O)c2ccc(C)o2)cc1 | -5.6% | 0.2% | -15.4% | 24.8* | 135.5* | x
NCCSC1CC(=O)N(c2ccc(F)cc2)C1=O (centres undefined) | -0.4% | -7.8% | -4.6% | 8.3* | 30.1 | 18.5%
O=C(CSc1nnc(-c2cccnc2)s1)Nc1cccc(C(=O)O)c1 | -10.5% | 6.7% | -2.2% | -1.4 | 29.9 | -0.1%
COc1cccc(NC(=O)c2ccc3nsnc3c2)c1 | -11.9% | -8.2% | -17.2% | 28.3* | 77.8* | -16.2%
COc1ccc(-c2nc(C#N)c(NCC3CCCO3)o2)cc1 (centres undefined) | 5.9% | -4.2% | 3.3% | 25.4* | 72.6* | -10.7%
CCOC(=O)c1c(C)[nH]c(C(=O)Nc2ccc(NC(C)=O)cc2)c1C | -2.8% | -1.1% | 3.7% | -2.9 | -8.8 | x
O=C(/C=C/c1ccc(F)cc1)NCc1cccs1 | 1.1% | -13.7% | -0.2% | 26.2* | 93.8* | -3.6%
COc1ccc(Cl)cc1C(=O)NNC(=O)c1cccc([N+](=O)[O-])c1 | 1.5% | -0.1% | -2.0% | -3.6 | 18.6 | 2.8%
N#CCSc1nnc2ccc3ccccc3n12 | -3.9% | -0.5% | -1.5% | 13.1* | + | -5.2%
CCOc1ccccc1C(=O)N1CCN(CCc2ccccn2)CC1 | 0.1% | x | x | x | x | x
SMILES | Tb PYK inh | SARS PLP yeast | LmPK inh | Cycloheximide cs | Shiga toxin inh | NS1 function inh
Cc1nc(SCc2ccc(OCCC(C)C)cc2)n[nH]1 | 0.0% | -4.2% | 0.6% | 48.7* | 154.3* | 0.5%
S=c1[nH]nc(COc2ccccc2)n1C1CCCCC1 | u | -1.6% | 12.6µM* | -4.4 | -7.9 | 8.1%
COc1ccc(-c2cc(-c3ccccc3)n[nH]2)c(O)c1 | -4.1% | -2.9% | 0.7% | 31.6* | 82.3* | -59.6%
Cc1nn(C)c2c1c(C(F)(F)F)cc(=O)n2CC(=O)NC(C)(C)C | 0.5% | x | x | x | x | x
CCN(CC)C(=S)SCC(=O)Nc1nc(=O)c2ccccc2s1 | 2.8% | 8.4% | -6.6% | 17.9* | 22.3 | 13.4%
O=C(NC1(C(F)(F)F)C(=O)Nc2c1c(=O)[nH]c(=O)n2CCc1ccccc1)c1ccc(Cl)cc1Cl (centres undefined) | -0.9% | x | x | x | x | x
C/C(=N\NC(=O)c1ccccc1)C1C2C=CC(C2)C1(C)C (centres undefined) | -0.4% | -1.1% | -5.3% | 48.5* | 91.5* | 1.7%
C=CCn1c(O)c(C(CC)=Nc2cccc(C(=O)O)c2)c(=O)[nH]c1=O | 8.3% | 0.9% | 0.3% | 76.4* | 76.2* | -2.5%
CCCNC(=O)c1cc(-c2ccc(Br)cc2)on1 | 1.6% | u | 0.2% | 33.9* | 66.1* | 3.3%
O=C(O)CNc1ccc(C(=O)O)cc1 | x | x | x | x | x | 0.0%
CCOC(=O)c1cccc(NC(=O)c2cc3sccc3n2Cc2ccc(Cl)cc2)c1 | 1.7% | x | x | x | x | x
COc1cc(OC)c(NC(=O)CCCn2nc(C)c3sc4ccccc4c3c2=O)cc1Cl | -2.2% | x | x | x | x | x
COc1cccc(C(c2sc3nc(-c4ccco4)nn3c2O)N2CCN(c3ccccc3F)CC2)c1 (centres undefined) | -1.7% | x | x | x | x | x
CCc1cccc(NS(=O)(=O)c2ccc3c(c2)N(C)CCO3)c1 | -6.9% | -3.5% | 14.1% | 2.3 | -6.0 | -7.9%
CN(/N=C\c1ccccc1O)c1ccc2ccccc2n1 | x | x | x | x | x | -12.5%
Cc1ccccc1NC(=O)Cn1c(=O)n(CCCCCC(=O)NCc2ccc3c(c2)OCO3)c(=O)c2sccc21 | -6.0% | x | x | x | x | x
CC(=O)c1cccc(NC(=O)C2C3C=CC(C3=C(c3ccccc3)c3ccccc3)C2C(=O)O)c1 (centres undefined) | 5.6% | -1.4% | 0.1% | 10.9* | 47.1 | x
COc1cccc2cc(C(=O)N3CCN(c4cc(C)ccc4C)CC3)c(=O)oc12 | 0.6% | x | x | x | x | x
Cc1ccc(CNCc2cc(Cl)ccc2O)cc1 | 1.1% | 3.0% | x | x | x | x
CCOc1cc(/C=N\Nc2ncc(F)c(N3CCOCC3)n2)ccc1Oc1nc(Cl)ncc1F | -10.2% | 1.6% | 6.5% | 42.3* | 100.4* | 5.6%
O=C(/C=C/c1ccccc1)c1ccccn1 | u | -7.6% | 14.1µM* | 38.1* | 83.8* | -44.7%
Cc1ccccc1C(=O)Nc1ccc(Cl)cn1 | 0.0% | -1.7% | u | 24.2* | 115.0* | -34.6%
Cc1cccc(CNC(=O)Cn2nc(C)n3c(cc4cc(F)ccc43)c2=O)c1 | -0.8% | x | x | x | x | x
BrCC1C[n+]2c(SCc3ccccc3)nc3sc4c(c3c2O1)CCCC4 (centres undefined) | -6.9% | -1.0% | -1.8% | 30.6* | 80.3* | -5.4%
Cc1ccc(CSC(N)=Nc2ccccc2)cc1C | x | x | x | x | x | -3.1%
CC1=CC(C)=Nc2ccccc2N1 | 4.2% | -14.2% | -0.9% | 45.5* | 62.2* | -3.9%
COc1cc(C(=S)N2CCOCC2)ccc1OS(=O)(=O)c1ccccc1[N+](=O)[O-] | -21.2% | -4.0% | 0.9% | 11.4 | -11.6 | 26.3%

Source: PubChem (National Center for Advancing Translational Sciences (NCATS))
